# Experiments:
# Test in all cases: DAPPL (digital affinity profiling via proximity ligation, sequencing); 10 mM Tris-HCl pH 7.5, 50 mM NaCl, 1 mM DTT, 4% glycerol, room temperature, 30 min; GST-TFs on glutathione beads, 16-mer random dsDNA library, 0.1% formaldehyde crosslink after washing; high values mean tight binding
# Conditions in all cases: protein: recombinant; tags: N-terminal GST; dsDNA, one strand shown
# ETV2 = molecular target: T1, ETV2 (Homo sapiens, UniProt O00321 1-342)
# T1 sequence: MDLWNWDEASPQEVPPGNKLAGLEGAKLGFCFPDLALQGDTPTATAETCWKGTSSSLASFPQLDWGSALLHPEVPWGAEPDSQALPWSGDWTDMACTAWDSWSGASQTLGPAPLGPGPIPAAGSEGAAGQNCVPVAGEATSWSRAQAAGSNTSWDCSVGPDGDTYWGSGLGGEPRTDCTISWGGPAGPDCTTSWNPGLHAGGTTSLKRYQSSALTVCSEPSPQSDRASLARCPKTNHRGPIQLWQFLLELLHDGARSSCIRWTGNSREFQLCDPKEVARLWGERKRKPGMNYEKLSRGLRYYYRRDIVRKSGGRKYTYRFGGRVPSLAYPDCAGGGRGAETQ
# Method in brief: (§1)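 Pools were built from human transcription factors expressed in yeast as GST fusions, captured on glutathione beads and DNA-barcoded, along with a tag-only sample. Incubation with 200 nmole of a 16-mer random double-stranded DNA library lasted 30 min at room temperature in Tris/NaCl/DTT/glycerol buffer, and was followed by washing, 0.1% formaldehyde crosslinking, proximity ligation, PCR amplification and Illumina NextSeq500 sequencing. Binding signal is the quotient of each hexamer's read frequency for a factor and its frequency for the tag-only sample.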
# ELF3 = molecular target: T2, ELF3 (Homo sapiens, UniProt P78545 1-371)
# T2 sequence: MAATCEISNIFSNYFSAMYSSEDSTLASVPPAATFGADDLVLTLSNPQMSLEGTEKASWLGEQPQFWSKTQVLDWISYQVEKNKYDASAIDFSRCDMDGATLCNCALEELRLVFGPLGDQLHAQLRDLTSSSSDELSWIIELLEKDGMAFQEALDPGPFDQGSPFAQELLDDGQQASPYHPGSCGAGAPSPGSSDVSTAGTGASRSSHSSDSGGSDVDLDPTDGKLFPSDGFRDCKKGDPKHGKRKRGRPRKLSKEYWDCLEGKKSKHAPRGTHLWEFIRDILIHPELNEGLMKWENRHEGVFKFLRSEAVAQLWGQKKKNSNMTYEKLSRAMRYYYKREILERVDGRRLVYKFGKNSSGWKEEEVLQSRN
# Method in brief: as §1
# ETV1 = ETV1 (Homo sapiens, UniProt P50549 1-477)
# Chain of ETV1 (P50549 whole entry): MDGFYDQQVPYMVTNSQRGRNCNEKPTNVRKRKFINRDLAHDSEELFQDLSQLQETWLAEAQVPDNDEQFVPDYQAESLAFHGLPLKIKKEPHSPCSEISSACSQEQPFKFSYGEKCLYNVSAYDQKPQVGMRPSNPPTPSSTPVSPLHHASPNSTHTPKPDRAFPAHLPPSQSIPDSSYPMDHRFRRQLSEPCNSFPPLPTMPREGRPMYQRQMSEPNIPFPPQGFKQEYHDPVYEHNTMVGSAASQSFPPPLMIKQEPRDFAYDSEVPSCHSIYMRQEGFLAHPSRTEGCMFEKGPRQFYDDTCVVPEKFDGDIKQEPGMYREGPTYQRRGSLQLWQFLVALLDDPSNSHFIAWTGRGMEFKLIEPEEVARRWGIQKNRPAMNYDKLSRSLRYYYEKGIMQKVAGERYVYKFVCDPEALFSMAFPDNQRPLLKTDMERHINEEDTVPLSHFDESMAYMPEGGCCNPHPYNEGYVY
# Method in brief: as §1
# ERF = molecular target: T3, ERF (Homo sapiens, UniProt P50548 1-548)
# T3 sequence: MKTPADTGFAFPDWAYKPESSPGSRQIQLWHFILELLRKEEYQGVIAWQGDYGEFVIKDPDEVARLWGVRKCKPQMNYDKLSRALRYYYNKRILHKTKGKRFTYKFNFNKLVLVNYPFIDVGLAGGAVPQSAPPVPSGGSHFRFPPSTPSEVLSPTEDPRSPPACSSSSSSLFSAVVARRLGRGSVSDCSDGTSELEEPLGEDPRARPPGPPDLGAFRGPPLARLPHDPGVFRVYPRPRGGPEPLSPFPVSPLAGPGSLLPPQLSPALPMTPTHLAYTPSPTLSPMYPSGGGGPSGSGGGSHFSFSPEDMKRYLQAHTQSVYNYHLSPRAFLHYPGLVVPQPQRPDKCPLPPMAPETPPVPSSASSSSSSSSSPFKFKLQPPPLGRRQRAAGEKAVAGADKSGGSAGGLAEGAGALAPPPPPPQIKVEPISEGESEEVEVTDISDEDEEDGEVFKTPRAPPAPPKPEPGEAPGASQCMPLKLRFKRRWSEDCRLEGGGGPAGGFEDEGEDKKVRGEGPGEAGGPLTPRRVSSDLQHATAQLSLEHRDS
# Method in brief: as §1
# ETV3L = molecular target: T4, ETV3L (Homo sapiens, UniProt Q6ZN32 1-361)
# T4 sequence: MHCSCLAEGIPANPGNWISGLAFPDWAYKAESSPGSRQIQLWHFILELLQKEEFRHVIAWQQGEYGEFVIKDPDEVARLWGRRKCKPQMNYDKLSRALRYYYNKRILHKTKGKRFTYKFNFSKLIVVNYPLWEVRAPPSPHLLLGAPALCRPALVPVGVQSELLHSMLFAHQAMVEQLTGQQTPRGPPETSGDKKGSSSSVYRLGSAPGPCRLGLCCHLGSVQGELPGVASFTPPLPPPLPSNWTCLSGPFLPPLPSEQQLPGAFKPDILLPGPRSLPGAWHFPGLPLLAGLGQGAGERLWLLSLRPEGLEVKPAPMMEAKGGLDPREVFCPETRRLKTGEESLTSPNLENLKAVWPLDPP
# Method in brief: as §1
# ETS2 = molecular target: T5, ETS2 (Homo sapiens, UniProt P15036 1-469)
# T5 sequence: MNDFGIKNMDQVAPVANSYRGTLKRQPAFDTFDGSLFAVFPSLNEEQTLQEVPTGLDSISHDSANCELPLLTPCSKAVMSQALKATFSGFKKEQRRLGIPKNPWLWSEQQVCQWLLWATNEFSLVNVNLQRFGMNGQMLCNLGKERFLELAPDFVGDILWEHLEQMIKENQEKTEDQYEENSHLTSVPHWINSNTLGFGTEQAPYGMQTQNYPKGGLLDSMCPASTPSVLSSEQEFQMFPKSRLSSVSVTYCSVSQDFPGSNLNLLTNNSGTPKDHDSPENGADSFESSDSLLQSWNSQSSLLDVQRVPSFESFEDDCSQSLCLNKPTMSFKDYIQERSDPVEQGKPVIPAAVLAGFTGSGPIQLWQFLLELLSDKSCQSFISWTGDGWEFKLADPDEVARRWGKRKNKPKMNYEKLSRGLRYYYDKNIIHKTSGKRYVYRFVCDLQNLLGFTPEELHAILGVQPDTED
# Method in brief: as §1
# SPDEF = molecular target: T6, SPDEF (Homo sapiens, UniProt O95238 1-335)
# T6 sequence: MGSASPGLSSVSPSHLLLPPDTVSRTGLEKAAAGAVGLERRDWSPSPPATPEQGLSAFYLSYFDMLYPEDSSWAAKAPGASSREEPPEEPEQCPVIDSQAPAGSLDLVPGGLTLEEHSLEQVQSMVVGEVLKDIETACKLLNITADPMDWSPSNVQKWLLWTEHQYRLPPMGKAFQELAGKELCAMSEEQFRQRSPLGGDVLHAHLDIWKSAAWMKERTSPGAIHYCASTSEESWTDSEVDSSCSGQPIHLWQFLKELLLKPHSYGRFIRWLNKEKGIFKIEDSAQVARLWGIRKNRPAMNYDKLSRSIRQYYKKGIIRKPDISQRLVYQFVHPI
# Method in brief: as §1
# ETV7 = molecular target: T7, ETV7 (Homo sapiens, UniProt Q9Y603 1-341)
# T7 sequence: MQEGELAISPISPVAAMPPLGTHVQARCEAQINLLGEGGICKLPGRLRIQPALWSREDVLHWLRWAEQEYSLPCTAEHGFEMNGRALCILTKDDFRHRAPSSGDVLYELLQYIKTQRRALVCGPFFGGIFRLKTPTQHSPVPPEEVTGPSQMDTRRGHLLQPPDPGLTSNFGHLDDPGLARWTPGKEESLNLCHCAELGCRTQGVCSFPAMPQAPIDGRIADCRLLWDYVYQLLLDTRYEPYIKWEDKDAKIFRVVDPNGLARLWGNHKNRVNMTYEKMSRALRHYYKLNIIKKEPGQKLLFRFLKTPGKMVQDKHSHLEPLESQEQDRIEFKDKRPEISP
# Method in brief: as §1
# ETV3 = molecular target: T8, ETV3 (Homo sapiens, UniProt P41162-2 1-143)
# T8 sequence: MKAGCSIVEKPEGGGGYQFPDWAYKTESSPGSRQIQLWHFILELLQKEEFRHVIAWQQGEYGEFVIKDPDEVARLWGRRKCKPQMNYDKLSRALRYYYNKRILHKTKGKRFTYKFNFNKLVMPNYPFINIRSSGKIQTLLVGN
# Method in brief: as §1
# ETV6 = ETV6 (Homo sapiens, UniProt P41212 1-452)
# Chain of ETV6 (P41212 whole entry): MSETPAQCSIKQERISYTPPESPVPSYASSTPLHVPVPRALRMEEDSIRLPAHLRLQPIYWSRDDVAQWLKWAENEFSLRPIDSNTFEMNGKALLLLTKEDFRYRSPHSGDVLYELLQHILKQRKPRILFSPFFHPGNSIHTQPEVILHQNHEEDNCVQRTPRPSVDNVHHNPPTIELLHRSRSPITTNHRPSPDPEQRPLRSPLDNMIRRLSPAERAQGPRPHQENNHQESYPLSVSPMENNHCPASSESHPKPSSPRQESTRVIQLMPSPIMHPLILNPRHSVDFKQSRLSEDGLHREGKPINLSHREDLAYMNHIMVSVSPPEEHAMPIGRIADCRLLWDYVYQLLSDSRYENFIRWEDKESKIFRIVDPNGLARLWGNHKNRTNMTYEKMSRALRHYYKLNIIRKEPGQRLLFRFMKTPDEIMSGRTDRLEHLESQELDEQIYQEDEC
# Method in brief: as §1
sequence,measurement,setting,value
GCTATC,binding signal,ETV2,"1.04 fold enrichment (6-mer frequency, TF over GST control)"
same,binding signal,ELF3,"1.04 fold enrichment (6-mer frequency, TF over GST control)"
same,binding signal,ETV1,"1.09 fold enrichment (6-mer frequency, TF over GST control)"
same,binding signal,ERF,"1.13 fold enrichment (6-mer frequency, TF over GST control)"
same,binding signal,ETV3L,"1.07 fold enrichment (6-mer frequency, TF over GST control)"
same,binding signal,ETS2,"1.01 fold enrichment (6-mer frequency, TF over GST control)"
same,binding signal,SPDEF,"1.11 fold enrichment (6-mer frequency, TF over GST control)"
same,binding signal,ETV7,"1.18 fold enrichment (6-mer frequency, TF over GST control)"
same,binding signal,ETV3,"1.03 fold enrichment (6-mer frequency, TF over GST control)"
same,binding signal,ETV6,"1.06 fold enrichment (6-mer frequency, TF over GST control)"
